Shn3 inh set2 = Schnurri-3 reporter inhibition in Clone20 osteoblasts; Clone20 osteoblast Shn3 3'UTR firefly luciferase, 24 h; inhibition, % at 12.5 µM; 360,000 tested, 0.52% active; AID 588674;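 active = mean inhibition of at least 75% with every replicate also reaching 75%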
TWEAK-Fn14 inh = TWEAK-Fn14 signaling inhibition; AID 1159606; TWEAK-stimulated Fn14 reporter cells, luciferase luminescence, 8 h; inhibition, % at 10 µM; 360,000 tested, 2% active; in the data active = inhibition above about 50%
MITF TRPM1 inh = inhibitors of MITF-driven TRPM1 promoter in melanoma cells | inhibition, % at 12.5 µM | SK-MEL-5 TRPM1 promoter luciferase, 24 h | 330,000 tested, 0.83% active;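 active = mean inhibition across replicates of 60% or more, whatever share of single replicates reaches that level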
EBV LMP1 NFkB = reduces LMP1-driven NF-kappaB luciferase signal | LMP1-induced NF-kappaB luciferase reporter cells, luminescence | inhibition, % at 12.5 µM | 350,000 tested, 0.69% active | AID 504558; in the data active = inhibition above about 41%
Peg3 prom inh = Peg3 promoter activity inhibition; HeLa PEG-Prom luciferase reporter, luminescence, overnight; inhibition, % at 20 µM; 360,000 tested, 1.7% active;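 active = inhibition of at least 50% at 20 µM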
TROY NFkB inh = TROY signaling inhibition. Q293 LMP1-TROYcd NF-kB luciferase reporter, 4 h. inhibition, % at 10 µM. 360,000 tested, 0.98% active. AID 1347056;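 active = compounds whose plate-normalised and pattern-corrected inhibition of the luciferase reporter signal at the single screening dose is 50% or more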
Of the large screens only hits and unclear results are named; the others gave an inactive call. Most compounds without a hit are left out; they make up all but 4.1% or so of the library.

CCCCOc1ccc(C(=O)C(CN2CCOCC2)c2ccccc2)cc1 (stereo not drawn)	Peg3 prom inh 97
Cc1cccc(-c2onc3ccc(C(=O)/C=C/N(C)C)cc23)c1	none
Cc1ccc(/C=C2\SC(=S)N(CCCC(=O)Nc3cccnc3)C2=O)cc1	EBV LMP1 NFkB 72
COc1cc(/C=N/NS(=O)(=O)c2ccc3ccccc3c2)ccc1OCc1ccc(C(=O)O)cc1	MITF TRPM1 inh 64, EBV LMP1 NFkB 67
Cc1noc(C)c1CSCC(=O)Nc1ccc(S(C)(=O)=O)cc1	none
O=C(NCCCN1CCOCC1)c1cc(S(=O)(=O)N2CCCCC2)ccc1Cl	none (no result: MITF TRPM1 inh)
CCCCNc1c(-c2ccc(OC)c(SC3CCCCC3)c2)nc2cnccn12	Peg3 prom inh 68.2
CC(=O)c1ccc(NC(=S)NC(C)c2ccc(Cl)cc2Cl)cc1 (stereo not drawn)	TROY NFkB inh 56.0
O=C(NC1CCCCC1)N1CCN(c2ccc(Cl)cc2)CC1	none
Cc1ccc(S(=O)(=O)N2CCC(C(=O)N3Cc4ccccc4C3)CC2)cc1	none
COc1ccc(C(=O)NCCNc2ccccc2[N+](=O)[O-])cc1	none
O=C(NC(=S)N1CCN(c2ccc(O)cc2)CC1)c1ccco1	none
Cc1noc(C)c1C(=O)OC(C)C(=O)NC(C)c1ccc(Cl)cc1Cl (stereo not drawn)	none
Cc1ccc(N2CC(NS(=O)(=O)c3cccs3)CC2=O)cc1 (stereo not drawn)	none
COc1cc(NC(=S)NN2CCN(C)CC2)cc(OC)c1OC	none
COCCCn1c(SCC(=O)Nc2ccc3c(c2)OCCO3)nnc1-c1ccoc1C	TWEAK-Fn14 inh 64
Cc1ccc(C(=O)Nc2ccc(C)c(S(=O)(=O)Nc3ccccc3Cl)c2)s1	none
CC(C)(C)C(=O)/C(=C/c1ccc(Cl)cc1)n1cncn1	Shn3 inh set2 inconclusive, TWEAK-Fn14 inh 77, MITF TRPM1 inh 94, Peg3 prom inh 105
Cc1ccsc1/C=N/NC(=O)c1ccc2ccccc2c1	none
Cc1cccc(CSc2cccc3cccnc23)c1	Shn3 inh set2 96, TWEAK-Fn14 inh 103
CCCCc1nc(N2CCN(C(=O)c3ccco3)CC2)c(C#N)c2c1CCCC2	TROY NFkB inh 68
CN(C)CCCN1c2ccccc2Sc2ccc(C(F)(F)F)cc21	none
CC(=O)c1ccc(NS(=O)(=O)Cc2ccc(Cl)cc2)cc1	TROY NFkB inh 63
Cc1ccccc1CN1CCN(C/C=C/c2ccccc2)CC1	TWEAK-Fn14 inh 58
CCOC(=O)C1CCCN(c2c(N3CCC(N4CCCCC4)CC3)c(=O)c2=O)C1 (stereo not drawn)	none (no result: MITF TRPM1 inh)
CC(=O)Nc1ccc(-c2csc(N/N=C\c3ccncc3)n2)cc1	none (no result: MITF TRPM1 inh, EBV LMP1 NFkB)
O=C1c2ccccc2C(c2nnnn2-c2ccc3c(c2)OCCO3)N1Cc1ccc2c(c1)OCO2 (stereo not drawn)	none (no result: Shn3 inh set2, MITF TRPM1 inh, EBV LMP1 NFkB, Peg3 prom inh)
N/C(=N\NC(=O)Nc1ccccc1)c1ccccn1	none (no result: MITF TRPM1 inh, EBV LMP1 NFkB)
c1ccc2c(c1)nc(Nc1ccc(N3CCCCC3)cc1)c1nncn12	TWEAK-Fn14 inh 50.9
Cc1cc(C(=O)COC(=O)c2ccc(O)cc2)c(C)n1CC(F)(F)F	none (no result: MITF TRPM1 inh)
COc1ccc(OC2C(=O)N(Cc3ccc4c(c3)OCO4)C2c2cccs2)cc1 (stereo not drawn)	TWEAK-Fn14 inh 61.0
COc1ccc(N2CCN(C3CCCN(C(=O)CCN4CCCCO4)C3)CC2)cc1 (stereo not drawn)	none
Cc1cc(Oc2nc3ccccn3c(=O)c2/C=C(\C#N)C(=O)NC2CCS(=O)(=O)C2)ccc1Cl (stereo not drawn)	Peg3 prom inh 66
CCN(CC)C(=O)COc1ccc(/C=N/NC(=O)c2cc(-c3ccccc3OC)nc3ccccc23)cc1OC	none
O=C(Nc1ccc(S(=O)(=O)N2CCCCC2)cc1)C1CC(=O)N(Cc2ccccc2)C1 (stereo not drawn)	none
CCOc1ccc(-c2nnc(SCc3nnc(-c4ccccc4)o3)n2-c2ccccc2F)cc1	TWEAK-Fn14 inh 52.0, TROY NFkB inh 61.1
COc1ccc(S(=O)(=O)N2CCN(C(=O)CNC(=O)c3ccc4c(c3)OCO4)CC2)cc1	none
CCOC(=O)c1c(CSc2ccccc2)n(C)c2cc(Br)c(OCC(O)CNC(CO)(CO)CO)cc12 (stereo not drawn)	MITF TRPM1 inh 89.5, Peg3 prom inh 97.2
Cc1ccccc1P(=O)(c1ccccc1)c1ccccc1C	none (no result: MITF TRPM1 inh)
NS(=O)(=O)c1ccc(Sc2nc3ccccc3s2)c([N+](=O)[O-])c1	TWEAK-Fn14 inh 84, EBV LMP1 NFkB 70 (no result: Shn3 inh set2)
O=C(NNC(=O)c1ccc2ccccc2c1)c1cccc(Cl)c1	none
Cc1cccc(N2N=C(C(=O)Nc3ccc(Cl)c(S(=O)(=O)N4CCOCC4)c3)CCC2=O)c1	none
CCn1c(Oc2ccccc2F)nc2c1c(=O)n(C)c(=O)n2C	TWEAK-Fn14 inh 73.1
O=[N+]([O-])c1cccc(/C=N/Nc2cc(N3CCOCC3)ncn2)c1	Peg3 prom inh 62
O=C1C=C(Nc2cccc3cccnc23)c2ccccc2C1=O	MITF TRPM1 inh 80.1
CCOc1ccc(S(=O)(=O)N2CCC(C(=O)NCCc3ccc(OC)c(OC)c3)CC2)cc1	none
O=C1NC[C@H](CC2CCCCC2)N(CCc2cc(C(F)(F)F)cc(C(F)(F)F)c2)C1=O	none (no result: Shn3 inh set2, MITF TRPM1 inh, EBV LMP1 NFkB, Peg3 prom inh)
COc1ccc(NC(=O)CN(C)CC(=O)N2CC(=O)Nc3ccccc32)cc1	none
O=C(NC1CCCCC1)N1CCN(c2ccc([N+](=O)[O-])cc2)CC1	EBV LMP1 NFkB 75
CCC(C(=O)NCc1cccs1)n1nc(C)n2c(cc3occc32)c1=O (stereo not drawn)	none
Cc1nn(-c2ccccc2)c2nc(C(Cl)(Cl)Cl)[nH]c(=O)c12	TROY NFkB inh 51
O=C(COc1ccccc1)Nc1ccc(-c2nnc(-c3ccco3)o2)cc1	none
Cc1ccc(-c2ccc(/C=N\NC(=O)c3cc4c(ccc5ccccc54)o3)o2)cc1[N+](=O)[O-]	Peg3 prom inh 91
CC(C)O/C(=N/S(=O)(=O)c1ccc(Cl)cc1)c1ccccc1	none
O=C(Nc1nc2c(s1)CCCC2)c1cccs1	TWEAK-Fn14 inh 57
Cc1ccc(C(=O)Nc2nc(-c3ccccn3)cs2)cc1S(=O)(=O)N1CCOCC1	Shn3 inh set2 90
CCOC(=O)/C(=C/c1ccc(OC(F)F)cc1)C1=Nn2c(nnc2-c2ccc(Cl)cc2)SC1	Shn3 inh set2 95, TWEAK-Fn14 inh 107, MITF TRPM1 inh 95, Peg3 prom inh 106, TROY NFkB inh 91
O=S(=O)(NCC(Nc1ccc(Cl)cc1)c1ccccc1)c1ccc(Cl)cc1 (stereo not drawn)	TWEAK-Fn14 inh 69, TROY NFkB inh 51
CCC(=O)Nc1cccc(C(=O)/C=C/c2cc(Br)ccc2OC)c1	TWEAK-Fn14 inh 94, MITF TRPM1 inh 91, EBV LMP1 NFkB 67, Peg3 prom inh 104
COc1ccc(Nc2ncc(C(=O)N3CCC(C(N)=O)CC3)c3ccccc23)cc1	none

Compound activity deposited in PubChem BioAssay by several laboratories.
